TNAP pNPP inh: human TNAP enzyme inhibitors, primary screen, biochemical, colorimetric, p-nitrophenol readout | 21,000 tested, under 10 active | purified TNAP, pNPP hydrolysis, absorbance 405 nm | Alkaline phosphatase, tissue-nonspecific isozyme (Homo sapiens), P05186 | inhibition, % at 20 µM
Target sequence (P05186 whole entry, looked up): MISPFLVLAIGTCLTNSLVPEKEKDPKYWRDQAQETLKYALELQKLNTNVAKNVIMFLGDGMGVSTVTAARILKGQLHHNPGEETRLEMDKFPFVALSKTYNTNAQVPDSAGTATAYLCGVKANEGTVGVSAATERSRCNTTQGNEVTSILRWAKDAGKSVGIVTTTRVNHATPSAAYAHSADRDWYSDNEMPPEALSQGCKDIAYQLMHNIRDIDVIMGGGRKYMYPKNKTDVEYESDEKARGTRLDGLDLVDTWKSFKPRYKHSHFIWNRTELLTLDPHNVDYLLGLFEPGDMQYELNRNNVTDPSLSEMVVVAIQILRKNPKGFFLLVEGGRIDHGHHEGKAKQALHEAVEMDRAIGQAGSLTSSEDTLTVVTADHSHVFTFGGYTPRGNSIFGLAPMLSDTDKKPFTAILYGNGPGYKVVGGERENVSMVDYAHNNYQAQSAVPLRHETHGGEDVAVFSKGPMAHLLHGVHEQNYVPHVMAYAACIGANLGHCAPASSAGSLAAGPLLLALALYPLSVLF
TNAP inh Pi: human TNAP enzyme inhibitors, primary screen, biochemical, colorimetric, phosphate release readout; Alkaline phosphatase, tissue-nonspecific isozyme (Homo sapiens), P05186; AID 614, 2007; 21,000 tested, under 10 active; inhibition, % at 20 µM; purified TNAP, pNPP, malachite green phosphate absorbance
Calls only. Not all results are given here.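 How the source made its calls: active means inhibition above 50% at the 20 µM single-dose screen; inactive means the rest.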

Screening O=C(CN1C(=O)c2ccccc2S1(=O)=O)N1CCc2ccccc2C1 returned TNAP pNPP inh inactive and TNAP inh Pi inactive.
Screening O=c1c2sc3nc(N4CCOCC4)c4c(c3c2ncn1Cc1ccco1)CCCC4 returned TNAP pNPP inh inactive and TNAP inh Pi inactive.
COCCN1C(=O)C(=O)/C(=C(/O)c2ccc(OCC(C)C)cc2)C1c1cccnc1 (stereo not drawn) was read as TNAP pNPP inh inactive and TNAP inh Pi inactive.
For O=C(c1ccco1)N1CCN(C(c2cccs2)c2nnnn2C2CCCCC2)CC1 (stereo not drawn) the results were TNAP pNPP inh inactive and TNAP inh Pi inactive.
Screening CN(C)CCCN1C(=O)C(=O)/C(=C(/O)c2ccc(S(=O)(=O)N(C)C)cc2)C1c1ccncc1 (stereo not drawn) returned TNAP pNPP inh inactive and TNAP inh Pi inactive.
Screening COc1cccc(OC)c1-c1nn2c(-c3ccccc3Cl)nnc2s1 returned TNAP pNPP inh inactive and TNAP inh Pi inactive.
Screening ONC(=Nc1ccccc1)C(=Nc1ccccc1)NO returned TNAP pNPP inh inactive and TNAP inh Pi inactive.
`C/C(NC(=O)c1cccs1)=C1\C(=O)C[C@@H]2[C@H]1C2(C)C` gave TNAP pNPP inh inactive and TNAP inh Pi inactive.
`COC(=O)c1cccc(NC(=O)c2nn(C)c(=O)c3ccccc23)c1` gave TNAP pNPP inh inactive and TNAP inh Pi inactive.
COc1ccccc1NC(=O)CCC(=O)Nc1nnc(C(F)(F)F)s1 was read as TNAP pNPP inh inactive and TNAP inh Pi inactive.
For c1ccc(CNn2nnnc2-c2ccccc2)cc1 the results were TNAP pNPP inh inactive and TNAP inh Pi inactive.
Screening CCN(C#N)c1nc(N(C)C)nc(N(C)C)n1 returned TNAP pNPP inh inactive and TNAP inh Pi inactive.
CCCCn1c(SCc2c(C)noc2C)nc2cc(S(N)(=O)=O)ccc21 was read as TNAP pNPP inh inactive and TNAP inh Pi inactive.
`CC(C)(C)NC(=O)CN(Cc1cccnc1)C(=O)c1csnn1` gave TNAP pNPP inh inactive and TNAP inh Pi inactive.
For CCOC(=O)N1CCN(c2ncnc3c2oc2nc(CC(C)C)c4c(c23)CCC4)CC1 the results were TNAP pNPP inh inactive and TNAP inh Pi inactive.
`CCn1c(SC(=O)NC2CCCCC2)nnc1-c1cccs1` gave TNAP pNPP inh inactive and TNAP inh Pi inactive.
`CN(C)c1ccc(-c2nn3c(C4CCCCC4)nnc3s2)cc1` gave TNAP pNPP inh inactive and TNAP inh Pi inactive.
`CC(C)Oc1ccc(C2/C(=C(/O)c3ccc(F)cc3)C(=O)C(=O)N2CCCN(C)C)cc1` (stereo not drawn) gave TNAP pNPP inh inactive and TNAP inh Pi inactive.
For N#Cc1nc(-c2cccs2)oc1N1CCN(c2ccccc2)CC1 the results were TNAP pNPP inh inactive and TNAP inh Pi inactive.
`O=C(CCn1nnc(-c2cccs2)n1)NC1CCCCC1` gave TNAP pNPP inh inactive and TNAP inh Pi inactive.
`CC1S/C(=C(\C#N)C(=O)NCc2ccco2)N(c2ccc(F)cc2)C1=O` (stereo not drawn) gave TNAP pNPP inh inactive and TNAP inh Pi inactive.
Screening CCCc1ccc(OCc2ccc(C(=O)N3CCN(c4ccccn4)CC3)o2)c(OC)c1 returned TNAP pNPP inh inactive and TNAP inh Pi inactive.
`CC(C)(C)SCCNC(=O)c1ccc(NS(C)(=O)=O)cc1` gave TNAP pNPP inh inactive and TNAP inh Pi inactive.
Screening CCOC(=O)Nc1ccc2c(c1)N(C(=O)N(CC)CC)c1ccccc1CC2 returned TNAP pNPP inh inactive and TNAP inh Pi inactive.
`Cc1c(Cl)cccc1NC(=O)CSc1nnc(CCNC(=O)OC(C)(C)C)o1` gave TNAP pNPP inh inactive and TNAP inh Pi inactive.
NC(=O)c1cnn2c(C(F)(F)F)cc(-c3ccc(F)cc3)nc12 was read as TNAP pNPP inh inactive and TNAP inh Pi inactive.
`Cc1ccc(S(=O)(=O)N2C(=S)SCC2(C)C)cc1` gave TNAP pNPP inh inactive and TNAP inh Pi inactive.
`CCCc1cc(=O)oc2cc(OCC(=O)OC)cc(OCC(=O)OC)c12` gave TNAP pNPP inh inactive and TNAP inh Pi inactive.
Screening Cn1c(C(C#N)C2=C(Cl)C(=O)N(c3ccccc3)C2=O)nc2ccccc21 (stereo not drawn) returned TNAP pNPP inh inactive and TNAP inh Pi inactive.
`CCOc1ccc(C(C)(C)C)cc1S(=O)(=O)N1CCOCC1` gave TNAP pNPP inh inactive and TNAP inh Pi inactive.
COC(=O)c1sc(NC(=O)c2cnccn2)c(C(=O)OC)c1C was read as TNAP pNPP inh inactive and TNAP inh Pi inactive.
Cc1noc(C)c1CSc1nnc(-c2ccncc2)n1-c1ccc(Cl)c(Cl)c1 was read as TNAP pNPP inh inactive and TNAP inh Pi inactive.
For Nc1nnnn1CC(=O)OCc1cccc(Br)c1 the results were TNAP pNPP inh inactive and TNAP inh Pi inactive.
`N#CC1=C(N)N(c2ccccc2Sc2ccccc2)C(=O)C1` gave TNAP pNPP inh inactive and TNAP inh Pi inactive.
For CCCCCOC(=O)c1ccc(NC(=O)c2ccco2)cc1 the results were TNAP pNPP inh inactive and TNAP inh Pi inactive.
For COC(=O)c1ccc(OCCn2cnc3ccccc3c2=O)cc1 the results were TNAP pNPP inh inactive and TNAP inh Pi inactive.
For O=C(NC1CCCCC1)C1CCN(c2cnccn2)CC1 the results were TNAP pNPP inh inactive and TNAP inh Pi inactive.
`COc1ccc(S(C)(=O)=O)cc1S(C)(=O)=O` gave TNAP pNPP inh inactive and TNAP inh Pi inactive.
Screening CC(C)Oc1ccccc1-c1nc(SCC(=O)O)n[nH]1 returned TNAP pNPP inh inactive and TNAP inh Pi inactive.
Screening COC(=O)C1=C(C)OC(N)=C(C#N)C1c1cc(OC)c(OCC(N)=O)cc1Cl (stereo not drawn) returned TNAP pNPP inh inactive and TNAP inh Pi inactive.
COc1cccc(OCCOc2c(OC)cccc2OC)c1 was read as TNAP pNPP inh inactive and TNAP inh Pi inactive.
For COc1cccc(/C=N/n2c(C)c3c(C)nnc(C)c3c2C)c1O the results were TNAP pNPP inh inactive and TNAP inh Pi inactive.
C=CCc1c(C)nn(CC(=O)O)c1-c1ccccc1 was read as TNAP pNPP inh inactive and TNAP inh Pi inactive.
Screening O=C(CCN1CCN(Cc2ccccc2)CC1)Nc1cccc(Cl)c1 returned TNAP pNPP inh inactive and TNAP inh Pi inactive.
For Cc1cc(/C=N/n2cnnc2)c(C)n1-c1ccc2c(c1)OCO2 the results were TNAP pNPP inh inactive and TNAP inh Pi inactive.
CC(=O)Nc1ccc(S(=O)(=O)N(C)CC(=O)Nc2ccccc2N2CCOCC2)cc1 was read as TNAP pNPP inh inactive and TNAP inh Pi inactive.
Screening COc1ccc2cc(CN(Cc3cccnc3)S(=O)(=O)c3ccccc3)c(=O)[nH]c2c1 returned TNAP pNPP inh inactive and TNAP inh Pi inactive.
For C=CCn1c(NC(=O)c2ccccc2)c(C#N)c2nc3ccccc3nc21 the results were TNAP pNPP inh inactive and TNAP inh Pi inactive.
Screening CCCn1nnc(NC(=O)c2cc(Br)cc(Br)c2OC)n1 returned TNAP pNPP inh inactive and TNAP inh Pi inactive.
Screening CCCc1cc(=O)[nH]c(/N=C(/NC(=O)c2ccccc2)Nc2ccc3c(c2)OCCO3)n1 returned TNAP pNPP inh inactive and TNAP inh Pi inactive.
For CCOC(=O)c1cc2occc2n1CC(=O)N1CCCc2ccccc21 the results were TNAP pNPP inh inactive and TNAP inh Pi inactive.
For COc1ccc(N(CC(O)Cn2nnc3ccccc32)S(=O)(=O)c2ccc(C)cc2)cc1 (stereo not drawn) the results were TNAP pNPP inh inactive and TNAP inh Pi inactive.
`COc1ccc(-n2cnnc2SCC(=O)c2ccc(S(=O)(=O)N3CCOCC3)cc2)cc1` gave TNAP pNPP inh inactive and TNAP inh Pi inactive.

High-throughput results as filed in PubChem.
